Inconclusive results are not listed. Calls of active or inactive are those of the source. Calls come from the whole dose curve.
target: Atrial natriuretic peptide receptor 1 (Homo sapiens) (UniProt P16066); assay: Natriuretic polypeptide receptor (hNpr1) antagonism - Pilot CMLD screen (AID 1347052); conditions: HEK293 hNpr1 GloSensor cGMP luminescence, ANP-stimulated; series mostly up to 9.22 µM; activity change, negative = inhibition: at the top concentration;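 note: HEK293 cells with hNpr1 stimulated by hNppA peptide at 0.1 nM; cGMP level read as GloSensor luciferase luminescence after agonist stimulation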
Sequence (P16066 whole entry, looked up): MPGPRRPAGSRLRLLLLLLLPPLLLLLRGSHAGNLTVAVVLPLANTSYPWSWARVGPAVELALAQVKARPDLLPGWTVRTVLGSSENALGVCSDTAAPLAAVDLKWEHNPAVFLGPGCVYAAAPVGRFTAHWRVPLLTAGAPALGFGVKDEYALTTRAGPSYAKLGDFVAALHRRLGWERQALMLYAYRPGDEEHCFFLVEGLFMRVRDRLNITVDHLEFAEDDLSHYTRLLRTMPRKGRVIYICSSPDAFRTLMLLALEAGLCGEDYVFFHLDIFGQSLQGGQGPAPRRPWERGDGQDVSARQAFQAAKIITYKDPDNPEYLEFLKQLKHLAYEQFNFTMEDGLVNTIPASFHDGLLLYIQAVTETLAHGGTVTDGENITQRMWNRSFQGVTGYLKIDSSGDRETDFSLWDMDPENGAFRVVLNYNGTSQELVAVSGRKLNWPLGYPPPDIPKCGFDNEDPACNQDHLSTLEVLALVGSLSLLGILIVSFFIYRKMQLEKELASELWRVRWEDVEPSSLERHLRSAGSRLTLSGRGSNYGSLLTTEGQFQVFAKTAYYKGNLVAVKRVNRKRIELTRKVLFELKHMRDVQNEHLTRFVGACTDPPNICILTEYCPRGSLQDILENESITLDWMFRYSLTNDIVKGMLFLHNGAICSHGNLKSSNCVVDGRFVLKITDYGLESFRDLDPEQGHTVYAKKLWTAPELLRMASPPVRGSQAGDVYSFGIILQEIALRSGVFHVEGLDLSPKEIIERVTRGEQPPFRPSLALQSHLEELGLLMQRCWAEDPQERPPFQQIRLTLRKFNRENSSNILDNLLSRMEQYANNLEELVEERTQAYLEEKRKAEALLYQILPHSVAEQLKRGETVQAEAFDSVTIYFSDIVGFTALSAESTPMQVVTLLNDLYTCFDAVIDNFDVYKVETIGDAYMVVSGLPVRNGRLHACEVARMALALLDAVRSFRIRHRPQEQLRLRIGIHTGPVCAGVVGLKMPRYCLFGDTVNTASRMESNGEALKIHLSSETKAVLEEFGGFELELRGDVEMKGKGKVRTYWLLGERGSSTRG
% is set by controls: 0 for no effect and ±100 for the full control effect.

Activity change, negative = inhibition, inactive:
C[C@H](NC(=O)N1CCc2nc(COc3ccccc3)c3c(c2C1)CO[C@@H](C)C3)c1ccccc1 2.79%
Cc1ccc2[nH]c3nc(CCCn4ccnc4-c4ccccc4)nnc3c2c1 12.2%
COc1ccc(O[C@H]2C=C[C@@H](c3ccccc3)O[C@H]2COC(=O)CCC(C)=NOC[C@@H](O)COCc2ccco2)cc1 2.21%
CCCCC1=CC2=CC(=O)C(C)(O)C(=O)C2=CO1 (configuration not stated) 12.2%
C[C@@H]1CC[C@H]2C(=O)N(Cc3cccc([N+](=O)[O-])c3)C[C@H](O)CN2[C@@H]1c1cccc(Br)c1 -1.47%
COC(=O)CC1c2ccccc2C(Cc2ccc3c(c2)OCO3)=C(C)N1C(=O)OC (configuration not stated) 11.3%
COCC1=C(C(=O)OC)C(c2ccccc2)N(C(C)=O)C(=O)N1 (configuration not stated) 1.38%
COc1ccc2c(c1)C(=O)[C@@H](OC(=O)NCCc1ccc(OC)c(OC)c1)[C@H](c1ccc(OC)c(Br)c1)O2 13.9%
COc1ccc(N2C=C3C(=O)C(C)(OC(=O)C4CCCC4)C(=O)C=C3C=C2c2ccsc2)cc1 (configuration not stated) -2.59%
CC(CCN1CCCc2nc(C)c(C)cc21)=NOC[C@@H](O)[C@H]1O[C@@H]2OC(C)(C)O[C@H]2[C@@H]1O 0.021%
C=CCOC(=O)N[C@H](c1ccc(-c2ccccc2)cc1)[C@H](C)C=CCC(=O)OC -2.12%
CCN1C(=O)N(S(=O)(=O)c2ccc(C)cc2)C(c2ccccc2)C(C(=O)OC)=C1C (configuration not stated) -0.426%
